From PubChem BioAssay AID1159580 (chemical genetic matrix, 2015)
The campaign covered roughly 5,500 compounds. About 2,000 (36%) were called active. Roughly 18% stayed inconclusive and do not appear here. Rule as the data show it: active = normalized growth mostly below about 0.91 (no sharp cut-off); inconclusive = no clear call, values can overlap the other calls; inactive = mostly above about 0.92. The list shows a part of the results.

Assay: chemical genetic growth profiling, strain panel (AID 1159580);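 also: tested at 20 µM; growth read once vehicle control cultures reached saturation at 30 °C; 1 = growth at the plate median or of vehicle wells; lower values mean less growth of the strain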
Conditions: S. cerevisiae deletion strains, growth OD

Measured: normalized growth

CC1(C)CCCC2(C)C3C1[C@@H](O)C2(C)C[C@H]3O (stereo not given in full)
inactive: locus YAL021C, strain ccr4, active compounds read low 1.01 | locus YAL026C, strain drs2, active compounds read low 1.04 | locus YAL030W, strain snc1, active compounds read low 0.993 | locus YBL061C, strain skt5, active compounds read low 1.01 | locus YBR009C, strain hhf1, active compounds read low 1.03 | locus YBR023C, strain chs3, active compounds read low 1.01 | locus YBR171W, strain sec66, active compounds read low 1.04 | locus YBR231C, strain swc5, active compounds read low 1.03 | locus YBR279W, strain paf1, active compounds read low 1.03 | locus YCL011C, strain gbp2, active compounds read low 1.03 | locus YCL016C, strain dcc1, active compounds read low 1 | locus YCL061C, strain MRC1, active compounds read low 1.02 | locus YCL069W, strain vba3, active compounds read low 1.02 | locus YCR088W, strain abp1, active compounds read low 1.03 | locus YDL005C, strain med2, active compounds read low 1.03 | locus YDL040C, strain nat1, active compounds read low 1.01 | locus YDR001C, strain nth1, active compounds read low 1.03 | locus YDR069C, strain doa4, active compounds read low 0.992 | locus YDR137W, strain rgp1, active compounds read low 0.973 | locus YDR159W, strain sac3, active compounds read low 0.991 | locus YDR195W, strain ref2 1.02 | locus YDR297W, strain sur2, active compounds read low 0.985 | locus YDR334W, strain swr1, active compounds read low 1.03 | locus YDR335W, strain msn5, active compounds read low 0.995 | locus YDR392W, strain spt3, active compounds read low 0.941 | locus YEL003W, strain gim4, active compounds read low 1.03 | locus YEL037C, strain rad23, active compounds read low 1.03 | locus YEL061C, strain CIN8 (second series), active compounds read low 1.03 | locus YER015W, strain faa2, active compounds read low 1.03 | locus YER016W, strain bim1, active compounds read low 1.01 | locus YER111C, strain swi4, active compounds read low 1.03 | locus YER155C, strain BEM2 (second series), active compounds read low 1.02 | locus YFR010W, strain ubp6, active compounds read low 1.04 | locus YGL167C, strain pmr1, active compounds read low 1.01 | locus YGL173C, strain kem1, active compounds read low 1.03 | locus YGL227W, strain vid30, active compounds read low 1.03 | locus YGL240W, strain doc1, active compounds read low 1 | locus YGL253W, strain hxk2, active compounds read low 1.03 | locus YHR013C, strain ard1, active compounds read low 1.04 | locus YHR027C, strain rpn1, active compounds read low 0.998 | locus YHR030C, strain SLT2, active compounds read low 0.976 | locus YHR079C, strain IRE1, active compounds read low 0.983 | locus YHR142W, strain chs7, active compounds read low 1.01 | locus YJL092W, strain hpr5, active compounds read low 1.03 | locus YJL095W, strain BCK1 (second series), active compounds read low 0.988 | locus YJL095W, strain BCK1, active compounds read low 1 | locus YJL115W, strain asf1, active compounds read low 1.03 | locus YJL129C, strain trk1, active compounds read low 1.05 | locus YJL154C, strain vps35, active compounds read low 1.02 | locus YJL164C, strain tpk1, active compounds read low 1.01 | locus YJL166W, strain qcr8, active compounds read low 1.04 | locus YJL187C, strain SWE1, active compounds read low 0.985 | locus YJR066W, strain TOR1, active compounds read low 0.923 | locus YKL160W, strain elf1, active compounds read low 0.986 | locus YKR026C, strain gcn3, active compounds read low 1.02 | locus YKR091W, strain srl3, active compounds read low 1.02 | locus YLL001W, strain dnm1, active compounds read low 0.994 | locus YLL026W, active compounds read low 1.01 | locus YLL041C, strain sdh2, active compounds read low 0.995 | locus YLR027C, strain aat2, active compounds read low 1 | locus YLR113W, strain HOG1, active compounds read low 1.05 | locus YLR221C, strain rsa3, active compounds read low 1.02 | locus YLR258W, strain gsy2, active compounds read low 1.01 | locus YLR262C, strain YPT6 (second series), active compounds read low 1.04 | locus YLR320W, strain mms22, active compounds read low 1.07 | locus YLR342W, strain FKS1, active compounds read low 1.02 | locus YLR357W, strain rsc2, active compounds read low 1.04 | locus YLR370C, strain arc18, active compounds read low 1.01 | locus YLR384C, strain iki3, active compounds read low 1.02 | locus YML120C, strain ndi1, active compounds read low 1.01 | locus YMR058W, strain fet3, active compounds read low 1.03 | locus YMR125W, strain sto1, active compounds read low 1.04 | locus YMR129W, active compounds read low 1.03 | locus YMR205C, strain PFK2, active compounds read low 1.01 | locus YMR231W, strain pep5, active compounds read low 1.03 | locus YNL071W, strain lat1, active compounds read low 1.02 | locus YNL183C, strain NPR1, active compounds read low 0.963 | locus YNL209W, strain ssb2, active compounds read low 0.997 | locus YNL248C, strain rpa49, active compounds read low 0.996 | locus YNL322C, strain KRE1 (second series), active compounds read low 1.01 | locus YNR049C, strain mso1, active compounds read low 0.993 | locus YOR001W, strain rrp6, active compounds read low 1 | locus YOR070C, strain gyp1, active compounds read low 1 | locus YOR080W, strain dia2, active compounds read low 1.01 | locus YOR083W, strain WHI5, active compounds read low 0.999 | locus YOR106W, strain vam3, active compounds read low 0.985 | locus YOR231W, strain MKK1, active compounds read low 0.977 | locus YOR265W, strain rbl2, active compounds read low 1 | locus YOR270C, strain vph1, active compounds read low 1.08 | locus YOR290C, strain snf2, active compounds read low 0.985 | locus YPL051W, strain arl3, active compounds read low 1 | locus YPL078C, strain atp4, active compounds read low 1.01 | locus YPL106C, strain sse1, active compounds read low 1.06 | locus YPL240C, strain hsp82, active compounds read low 0.987 | locus YPL256C, strain CLN2, active compounds read low 1
